7 molecules from PubChem BioAssay can be followed below.

A short description of assay [1]: viability loss in pontine glioma line – cell-based, SU-DIPG-XXV, MIPE5.0, CellTiter-Glo, qHTS, dose response (AID 1347065).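 Note: cells exposed to compound for 48 hours before ATP readout.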 The settings on record: CellTiter-Glo ATP luminescence.
A short description of assay [2]: SU-DIPG-VI glioma cell viability, MIPE4.0 library, CellTiter-Glo luminescence, qHTS (AID 1347066; cut-off not given, nearly all actives have AC50 up to about 30 µM;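 note: cells exposed to compound for 48 hours before readout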). The settings on record: CellTiter-Glo ATP luminescence.
The nature of assay [3]: JHH-DIPG-1 glioma cell viability, MIPE5.0 library, CellTiter-Glo luminescence, qHTS (AID 1347067).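 Note: cells exposed to compound for 48 hours before readout.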 The settings on record: JHH-DIPG-1 glioma viability, CellTiter-Glo ATP luminescence. (In general: Cellular ATP, detected with luciferase, serves as a proxy for viable cell number.)
Assay [4] is described as follows: SU-DIPG-XXV glioma cell viability, MIPE5.0 library, qHTS (AID 1347068; cut-off not given, nearly all actives have IC50 up to about 30 µM;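 for IC50: cells exposed to compound for 48 hours before viability readout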). For orientation: Quantitative high-throughput screening tests each substance at several concentrations.
Assay [5] in a line: sensitizers of A549 cells to miR-34 induction, primary screen, imaging, A549 dox-inducible miR-34, nuclei and caspase counts (AID 1347080;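 active = compounds whose cell count with miR-34 switched on is under 0.7 times the count with it off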). The settings on record: A549 miR-34 inducible, Hoechst nuclei count, 48 h.
Assay [6] in a line: survival rescue of mitochondrial mutant cells in low glucose, primary screen, MELAS cybrids, Rieske KO mouse fibroblasts, CellTiter-Glo (AID 1508586;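 active = mean z-score across replicates of 1.96 or higher in either the MELAS or the Rieske mutant cell line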;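 note: z relative to plate mean and SD of compound and empty wells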).
Assay [7] can be described thus: viability rescue of complex I mutant cybrids, primary screen, cell-based, galactose medium, ATP luminescence (AID 1645843;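 active = z-score of at least 1.8 in each of two replicates, scored against plate mean and spread of sample wells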;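 note: positive z means more ATP and so rescue of galactose-driven cybrid death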). The settings on record: complex I mutant cybrid cells, 72 h, stronger effect = higher value.
Assay [8] concerns the target NAD(+) hydrolase SARM1 (Homo sapiens) (UniProt Q6SZW1). Kind of assay: SARM1 TIR NADase inhibitors, cell lysate, NAD-Glo luminescence (AID 1508614;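 active = compound whose remaining NAD level is above about 45 nM, limit read from the data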;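 note: higher remaining NAD means stronger inhibition of SARM1 NADase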). The settings on record: SAM-TIR HEK293T lysate NADase, at 1 µM, stronger effect = higher value.
Assay [9] has as its target Mitogen-activated protein kinase 7 (Homo sapiens) (UniProt Q13164). In words: ERK5 transactivation activators in reporter cells, primary screen, cell-based, HTS (AID 1508626;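 active = luciferase signal above three times the same-plate solvent-only control wells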;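 note: luciferase driven by Gal4-ERK5 fusion binding five Gal4 sites before minimal TATA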). The conditions noted are these: HeLa Gal4-ERK5 transactivation, 18 h, at 5 µM, stronger effect = higher value.
The mark [10] stands for this setting: stronger effect = lower value, cell number ratio, induced over uninduced.
Setting [11] is: measured here: relative caspase fold change +Dox/-Dox.
Setting [12] is: measured here: total cells with miR-34 induction, stronger effect = lower value.
[13] abbreviates: measured here: total cells without miR-34 induction.
[14] abbreviates: MELAS cybrid survival, CellTiter-Glo 48 h, stronger effect = higher value.
[15] abbreviates: Rieske KO mouse fibroblast survival, CellTiter-Glo 72 h.

Where “and” joins values, the source holds several entries; their conditions need not be identical. Equal values may be shown once. Inconclusive results are not listed. Calls of active or inactive are those of the source. Unless noted, no cut-off is given here; in the data, nearly all actives have AC50 up to about 26 µM.

Sequence of Mitogen-activated protein kinase 7 (Homo sapiens) (Q13164 whole entry, looked up, the tested form may be a part): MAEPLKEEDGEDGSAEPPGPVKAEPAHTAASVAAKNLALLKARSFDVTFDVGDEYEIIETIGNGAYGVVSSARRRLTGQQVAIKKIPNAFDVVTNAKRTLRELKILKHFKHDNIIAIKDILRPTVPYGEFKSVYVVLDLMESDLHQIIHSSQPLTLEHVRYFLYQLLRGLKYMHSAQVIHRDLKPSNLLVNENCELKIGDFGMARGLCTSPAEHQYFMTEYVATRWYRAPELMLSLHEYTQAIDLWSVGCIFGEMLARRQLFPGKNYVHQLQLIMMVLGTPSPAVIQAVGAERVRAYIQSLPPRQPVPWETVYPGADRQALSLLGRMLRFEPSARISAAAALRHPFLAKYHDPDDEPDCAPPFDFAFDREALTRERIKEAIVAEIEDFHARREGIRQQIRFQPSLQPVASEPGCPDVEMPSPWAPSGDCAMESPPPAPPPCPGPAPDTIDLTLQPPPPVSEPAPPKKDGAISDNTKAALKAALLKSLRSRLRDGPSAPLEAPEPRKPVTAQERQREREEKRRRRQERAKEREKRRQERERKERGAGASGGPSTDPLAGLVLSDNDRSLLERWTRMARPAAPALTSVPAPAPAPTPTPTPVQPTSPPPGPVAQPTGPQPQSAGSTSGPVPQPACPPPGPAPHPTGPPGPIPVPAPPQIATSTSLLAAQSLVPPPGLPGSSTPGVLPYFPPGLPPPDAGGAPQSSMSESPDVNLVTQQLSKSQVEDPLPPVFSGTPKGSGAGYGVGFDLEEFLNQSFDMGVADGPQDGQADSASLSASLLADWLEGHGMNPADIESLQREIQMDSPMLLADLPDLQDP
Sequence of NAD(+) hydrolase SARM1 (Homo sapiens) (Q6SZW1 whole entry, looked up, the tested form may be a part): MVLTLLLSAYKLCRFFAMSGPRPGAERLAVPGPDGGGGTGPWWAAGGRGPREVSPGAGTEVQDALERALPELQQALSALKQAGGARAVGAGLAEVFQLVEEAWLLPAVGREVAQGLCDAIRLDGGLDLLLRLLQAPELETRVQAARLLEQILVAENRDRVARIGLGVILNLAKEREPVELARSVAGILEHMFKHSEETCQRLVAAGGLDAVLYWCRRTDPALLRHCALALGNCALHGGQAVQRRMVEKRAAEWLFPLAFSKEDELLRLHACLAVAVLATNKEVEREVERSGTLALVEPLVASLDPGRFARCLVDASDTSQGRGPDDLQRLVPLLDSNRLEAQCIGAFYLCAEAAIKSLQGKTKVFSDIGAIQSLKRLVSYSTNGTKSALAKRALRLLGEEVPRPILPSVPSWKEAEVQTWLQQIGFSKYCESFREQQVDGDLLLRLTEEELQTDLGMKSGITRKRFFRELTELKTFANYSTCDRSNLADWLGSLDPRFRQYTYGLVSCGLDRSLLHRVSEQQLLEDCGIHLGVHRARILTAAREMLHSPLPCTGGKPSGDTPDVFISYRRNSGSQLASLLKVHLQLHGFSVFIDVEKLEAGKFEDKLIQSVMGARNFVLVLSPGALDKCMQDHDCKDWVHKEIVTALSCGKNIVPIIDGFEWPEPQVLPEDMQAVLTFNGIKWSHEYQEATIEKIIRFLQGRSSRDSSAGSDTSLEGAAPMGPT

For `CN(C)CC/C=C1/c2ccccc2COc2ccc(CC(=O)O)cc21`, the result in assay [1], in assay [2], in assay [3] and in [4] was inactive. Further, the fold change in assay [5] (setting [10]) was 0.88 (inactive); in assay [5] (setting [11]) it was 0.692. The cell count in assay [5] (setting [12]) came to 9640; in [5] (setting [13]) it was 10900. Also, the z-score in assay [6] (setting [14]) is 0.699 (inactive) and 0.823 (inactive); in [6] (setting [15]), -0.41 and 0.615; in assay [7], 0.505 (inactive).

As for `O=C(O)c1cn(-c2ccc(F)cc2)c2cc(N3CCNCC3)c(F)cc2c1=O`, the call in [1], in assay [2], in assay [3] and in [4] was inactive. For the same molecule, the fold change was 0.867 (inactive) and 0.86 (inactive) in assay [5] (setting [10]); 3.37 and 1.06 in [5] (setting [11]). Moreover, the cell count was 11600 and 8760 in assay [5] (setting [12]); 13400 and 10200 in assay [5] (setting [13]). The z-score in assay [6] (setting [14]) is 0.702 (inactive) and 0.944 (inactive); in [6] (setting [15]), 0.262 and 0.886; in [7], 0.12 (inactive). Moreover, the remaining NAD in [8] is 14 nM (inactive). Moreover, the luciferase signal in assay [9] is 72 AU (inactive).

In general, AC50 refers to the concentration at which the activity in the assay is half-maximal. A word on the IC50: it is the concentration that gives 50% inhibition. `CCCCN(CCCC)CCC(O)c1cc2c(Cl)cc(Cl)cc2c2cc(C(F)(F)F)ccc12` (stereo unspecified): the AC50 in [1] was 23.5 µM (active); in [2] it was 23.5 µM (active); in assay [3], 16.6 µM (active). In addition, the IC50 in assay [4] is 20.9 µM (active). The fold change in assay [5] (setting [10]) was 0.972 (inactive); in assay [5] (setting [11]), 0.81. Moreover, the cell count in [5] (setting [12]) was found to be 8330; in assay [5] (setting [13]), 8580. Further, the values for the z-score in assay [6] (setting [14]) and in assay [6] (setting [15]) were -1.05 (inactive) and -0.678, respectively.

As for `O=C(O)CSCC(=O)NC1CCSC1=O` (stereo unspecified), the outcome in [1], in [2], in assay [3] and in [4] was inactive. The fold change in [5] (setting [10]) was 0.961 (inactive) and 0.85 (inactive); in assay [5] (setting [11]), 0.755 and 1.41. The cell count in [5] (setting [12]) is 8260 and 8130; in [5] (setting [13]) it was 8600 and 9570. The z-score is -0.199 (inactive) in assay [6] (setting [14]) and 0.356 in assay [6] (setting [15]). Further, in assay [8], the remaining NAD was 10 nM (inactive).

Turning to `Nc1ccc(S(N)(=O)=O)cc1`, the call in assay [1], in [2], in assay [3] and in assay [4] was inactive. Also, the fold change is 0.863 (inactive) and 1.01 (inactive) and 0.955 (inactive) in assay [5] (setting [10]); 1.61 and 1.13 and 2.65 in assay [5] (setting [11]). In addition, the cell count was 8720 and 8600 and 12400 in assay [5] (setting [12]); 10100 and 8510 and 12900 in assay [5] (setting [13]). The z-score in assay [6] (setting [14]) is -0.359 (inactive) and -1 (inactive); in assay [6] (setting [15]), 0.662 and -0.707. Further, in assay [8], the remaining NAD is 10 nM (inactive). Further, the luciferase signal in [9] was 164 AU (inactive).

Regarding `CN(C)CCc1c[nH]c2ccc(CS(=O)(=O)N3CCCC3)cc12`, the result in assay [1], in [2], in [3] and in [4] was inactive. For the same molecule, the fold change in assay [5] (setting [10]) is 0.94 (inactive); in assay [5] (setting [11]), 1.05. The cell count in assay [5] (setting [12]) turned out to be 7180; in assay [5] (setting [13]), 7640. Also, the figures for the z-score in [6] (setting [14]) and in assay [6] (setting [15]) were -0.0807 (inactive) and -0.352, respectively. Moreover, the remaining NAD in [8] was 10 nM (inactive). The luciferase signal in assay [9] was 52 AU (inactive).

Consider `O=C(O)CCNC(=O)c1ccc(N=Nc2ccc(O)c(C(=O)O)c2)cc1`, for which the call in assay [1], in assay [2], in assay [3] and in assay [4] was inactive. In addition, the fold change in assay [5] (setting [10]) was 0.971 (inactive) and 0.94 (inactive) and 0.899 (inactive); in assay [5] (setting [11]) it was 0.807 and 0.806 and 1.14. The cell count in [5] (setting [12]) was 9210 and 7860 and 9290; in assay [5] (setting [13]) it was 9490 and 8360 and 10300. For the same molecule, the z-score is -1.26 (inactive) in assay [6] (setting [14]), -1.16 in [6] (setting [15]) and 1.23 (inactive) in [7]. Besides, the remaining NAD in assay [8] was 10 nM (inactive).
